An excerpt weighted towards active compounds, which were near 8.8% of everything screened.
IL1B secr inh = qHTS for Inhibitors of Inflammasome Signaling: IL-1-beta AlphaLISA Primary Screen. THP-1 LPS/ATP IL-1B secretion, AlphaLISA, 16 h; hits give low values. activity change, % at 57.5 µM. actives 4.7% (n = 360,000); in the data active = activity change below about -50%; inconclusive = mostly about -30% to -49%
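THP-1 cells pretreated 1 hr with compounds (up to 57.5 uM final), then stimulated with LPS (250 ng/mL final) plus ATP (1.25 mM final); secreted IL-1B measured by AlphaLISA after 16 hr, decreased signal indicating inhibition.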
HT1080NT lethal = qHTS for induction of synthetic lethality in tumor cells producing 2HG: qHTS for the HT-1080-NT fibrosarcoma cell line; HT-1080-NT fibrosarcoma viability, CellTiter-Glo ATP luminescence, 48 h; AID 686970, 2013; Potency, µM (doses to about 46.1 µM), for the others: at the highest dose activity, negative = less viability, actives largely listed as cytotoxic; actives 1.6% (n = 360,000);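 note: NT is the 2HG producing partner of a matched IDH1 knockdown line; potency is the fitted concentration of half-maximal effect; 0% = DMSO-treated cells and -100% = media-only wells without cells; nearly all actives have a fitted effect of over 55% in size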
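Viability of the 2HG-overproducing fibrosarcoma line after 48 hours of compound exposure at 37 degrees C was determined by luminescence with CellTiter-Glo, and concentration-effect curves were then fitted and categorized.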
HT1080 IDH1KD tx = qHTS for induction of synthetic lethality in tumor cells producing 2HG: qHTS for the HT-1080-IDH1KD cell line; HT-1080 IDH1 knockdown viability, ATP luminescence, 48 h; Potency, µM (doses to about 46.1 µM), without a hit: at the highest dose activity, negative = toxicity, most hits filed as cytotoxic; actives 2% (n = 360,000); AID 686971, 2013;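 note: potency is the fitted concentration of half-maximal effect; 0% = DMSO wells and -100% = cell-free medium wells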
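After a 2 h attachment period, IDH1KD HT-1080 cells took pin-transferred compound for 48 h at 37 °C; ATP-based luminescence after 10 min room-temperature reagent incubation reported viability.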
KB-V1 cytotox = qHTS assay for MDR1-selective chemotherapeutics: Primary screen using the drug-selected MDR subline cells KB-V1; KB-V1 MDR cells viability, CellTiter-Glo, 72 h; Potency, µM (top dose mostly 46.1 µM), hits mostly cytotoxic; actives 3.4% (n = 400,000); AID 1347076, 2019; note: potency is the fitted concentration of half-maximal effect; nearly all actives have a fitted effect of over 60% in size
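Compound-treated KB-V1 multidrug-resistant cells, 72 h, 37 degrees C; viability by CellTiter-Glo. Fitted qHTS curves give the values.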
KB-3-1 tox = qHTS assay for MDR1-selective chemotherapeutics: Primary screen using the parental adenocarcinoma cell KB-3-1 | KB-3-1 viability, CellTiter-Glo ATP luminescence, 72 h | Potency, µM (series often up to 46.1 µM), most hits filed as cytotoxic | actives 1.4% (n = 400,000) | AID 1347075, 2019; note: potency is the fitted concentration of half-maximal effect; nearly all actives have a fitted effect of over 60% in size
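Luminescent ATP read-out (CellTiter-Glo) measures survival of drug-naive KB-3-1 cells after 72 h compound exposure at 37 °C. Titration series was screened from lowest to highest concentration, with DMSO vehicle plates as background controls.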
* = called active by the depositor; i = inactive; ? = inconclusive; . = no result shown. Unless noted, calls come from the whole dose curve; as a rule, active = well fitted curve in the direction sought with a large enough effect; inconclusive = small, poorly fitted or top-dose-only effect, or another doubt; inactive = no such curve, though single readings can be large; an effect the other way counts as inactive or inconclusive. Unless noted, % is set by controls: 0 for no effect and ±100 for the full control effect.

SMILES	IL1B secr inh	HT1080NT lethal	HT1080 IDH1KD tx	KB-V1 cytotox	KB-3-1 tox
CC1(C)CC(=O)c2cc(OCC(=O)N3CCCCCC3)ccc2O1	16	12%	-15%	18µM*	i
CC1=C(C(=O)OCC2CCCO2)C(c2ccc(Cl)c(Cl)c2)NC(=O)N1 (configuration not stated)	-50*	-4%	-1%	i	i
CC(=O)c1ccc(NC(=O)Cc2ccsc2)cc1	-22	8%	0%	i	i
Cc1ccc(NC(=S)NC(=O)c2ccc(F)cc2)cc1S(=O)(=O)Nc1ccccc1Cl	-12	?	?	?	23µM*
CCOc1ccc(Nc2ccc(S(=O)(=O)N3CCN(C)CC3)cc2[N+](=O)[O-])cc1OCC	-20	-4%	0%	i	i
O=C(Cn1cnc2c(nc3n2CCCCC3)c1=O)Nc1ccc(F)c(Cl)c1	.	.	.	i	i
COc1ccccc1C(CNC(=O)c1cccc(S(=O)(=O)N2c3ccccc3CC2C)c1)N(C)C (configuration not stated)	-54*	?	-5%	i	i
O=C(/C=C/c1cccc(Br)c1)c1ccc2c(c1)OCO2	-104*	?	?	i	i
O=S1(=O)CCOC[C@H](c2ccccc2)N1Cc1ccc(F)cc1	.	.	.	i	i
O=S(=O)(Nc1cccnc1)c1ccc(F)cc1	10	14%	8%	i	i
CCOC(=O)N1CCN(c2nc3ccccc3nc2C(C#N)S(=O)(=O)c2ccc(C)cc2)CC1 (configuration not stated)	11	-2%	2%	3.7µM*	i
COc1ccc(-c2sc3ccccc3c2-c2ccc(O)cc2)cc1	0	?	?	i	?
CC(C)(C)C(=O)Nc1nnc(CSCc2ccccc2F)s1	48	0%	2%	i	i
COc1ccc(S(=O)(=O)N2CCOCC2)cc1NC(=O)CO/N=C/c1ccccc1OC(F)F	?	0%	-2%	?	i
O=C(Cc1ccccc1)N/N=C/c1ccc([N+](=O)[O-])s1	-1	?	?	15µM*	?
CC(C)CCNC(=O)c1c(CSc2ccc(Cl)cc2)noc1C(=O)NCc1ccccc1	0	-2%	5%	i	i
Clc1ccccc1Nc1nc(-c2cccnc2)cs1	-87*	-24%	-21%	?	i
O=C(Nc1cccc(F)c1)Nc1cccc(Cl)c1	-88*	?	?	i	i
O=C(NCCC1CCCCN1S(=O)(=O)c1cccs1)C(=O)Nc1ccccc1 (configuration not stated)	?	-4%	-16%	i	i
Cc1cc(/C=C2\SC(=S)N(C)C2=O)c(C)n1-c1ccccc1O	-84*	?	?	?	?
C[C@H](NC(=O)OC(C)(C)C)[C@@H](O)c1ccco1	.	.	.	i	i
NC(=S)N/N=C1/CCSc2ccc3ccccc3c21	-95*	26µM*	?	?	i
CCc1c(C)nc2ncnn2c1Nc1ccc(C(C)=O)cc1	70	-5%	2%	i	i
CN(C)c1ccc(/C=C/C(=O)c2ccc3c(c2)OCO3)cc1	-92*	?	-14%	?	?
Cc1ccc(Nc2nc3ccccc3[nH]2)nc1	-53*	-1%	5%	?	?
SMILES	IL1B secr inh	HT1080NT lethal	HT1080 IDH1KD tx	KB-V1 cytotox	KB-3-1 tox
CCOc1ccc(S(=O)(=O)N(CC(=O)O)c2ccc(C)cc2)cc1	2	17%	-2%	i	i
Cc1ccc(-c2noc(CN(C(=O)C(c3ccccc3)c3ccccc3)C(C)C)n2)cc1	?	0%	-17%	8.2µM*	?
COc1ccc(/C=N/NC(=O)c2cc3c(OC)ccc(OC)c3[nH]2)cc1O	-27	2.3µM*	0.41µM*	9.2µM*	2.9µM*
COc1cccc(CNc2nc3cc(-c4ccsc4)sc3c(=O)n2C)c1OC	6	?	?	2.6µM*	9.2µM*
O=C(CSc1nnc(-c2ccc(Cl)cc2)o1)c1ccc([N+](=O)[O-])cc1	.	.	.	?	i
COc1cc(/C=C(/C#N)c2nc3ccccc3[nH]2)ccc1OCC(=O)Nc1ccccc1C	7	-7%	-3%	1.8µM*	?
CN(C)CC/C=C1/c2ccc(F)cc2Sc2ccc(Cl)cc21	-85*	21µM*	18µM*	i	i
O=C(Nc1ccc([N+](=O)[O-])cc1)N1CCc2ccccc2C1	-90*	-2%	12µM*	?	i
CCN(CC(=O)Nc1ccc(NC(C)=O)cc1)C(=O)COc1ccc2ccccc2c1	-5	-4%	-13%	i	i
CC1(C)Oc2c(ccc(O)c2CN2CCOCC2)C2=C1CCCC2	-28	18%	24%	18µM*	i
O=C1c2cccc3cccc(c23)C(=O)N1CC1CCN(CC(O)COc2ccc3ccccc3c2)CC1 (configuration not stated)	-95*	18µM*	15µM*	i	?
CCC(=O)c1ccc(N2CCN(C(=O)c3ccc(Br)cc3)CC2)c(F)c1	4	5%	11%	15µM*	i
CC1=CC(=O)C2(C)C(C)=C(C)C12C (configuration not stated)	-8	5%	9%	i	i
CCc1ccc(-c2nc(CN3CCCC(C(=O)NCc4ccc(C)cc4)C3)c(C)o2)cc1 (configuration not stated)	.	.	.	i	i
Cc1ccc(S(=O)(=O)CCc2nnc(N)s2)cc1C	21	-5%	5%	i	i
